Results on 43 compounds are retold here after ChEMBL document CHEMBL4513135, “CO-ADD screening of IQOG CSIS (Spain) compounds”.

Each structure is given as a SMILES string. Values joined by “and” are separate entries in the source; they are usually repeats but may differ in a detail not shown here. Equal entries are not always repeated. Measured potencies and affinities stand elsewhere.

In one assay the test system is Staphylococcus aureus. The following applies: Concentration 32 ug.mL-1, ASSAY_TEST Inhibition of Bacterial Growth, detection method Absorption (OD600), MEDIA CAMHB, plate type 384well, NBS, CORNING #3640, time 18 hr.
In another assay the test system is Escherichia coli. The following applies: Concentration 32 ug.mL-1, ASSAY_TEST Inhibition of Bacterial Growth, detection method Absorption (OD600), MEDIA CAMHB, plate type 384well, NBS, CORNING #3640, time 18 hr.

With `O=C(N/N=C/c1ccc([N+](=O)[O-])cc1)c1cc2ccccc2[nH]1`, the figures for the Inhibition with Staphylococcus aureus and in the assay with Escherichia coli were 11.24% and 10.51%, respectively.
`C#CCNc1nc(NCCCCC2CCN(Cc3ccccc3)CC2)c(C#N)cc1C#N`: the Inhibition was 5% with Staphylococcus aureus and -12.03% in the assay on Escherichia coli.
On to `N#CC1(Br)C(=NBr)Oc2ccc3ccccc3c2C1c1ccccc1` (stereo unspecified), for which the Inhibition turned out to be 7.34% in the assay on Staphylococcus aureus and 1.03% with Escherichia coli.
For `C#CCNc1nc(N)c(C#N)c(-c2ccccc2)c1C#N` the same measures were 3.95% and 15.49%.
With `O=C(Cc1c[nH]c2ccccc12)NN=C1CCCCCC1`, the figures for the Inhibition in the assay on Staphylococcus aureus and with Escherichia coli were 10.21% and 6.07%, respectively.
With `N#CC1=C(N)Oc2ccc3ccccc3c2C1c1ccccc1` (stereo unspecified), the values for the Inhibition in the assay with Staphylococcus aureus and in the assay with Escherichia coli were 40.09% and -6.38%, respectively.
Take `Cc1ccc2nc(Cl)c(/C=N/C(C)(C)C)cc2c1`: the Inhibition was determined as 28.46% with Staphylococcus aureus and 12.92% in the assay with Escherichia coli.
For the compound `COc1ccc(C2c3c(ccc4ccccc34)OC(=NBr)C2(Br)C#N)cc1OC` (stereo unspecified), the Inhibition is listed as 13.88% in the assay with Staphylococcus aureus and -20.35% in the assay with Escherichia coli.
Turning to `CC(=NNC(N)=O)c1c[nH]c2ccccc12`, the results for the Inhibition in the assay on Staphylococcus aureus and with Escherichia coli were 2.54% and 16.24%, respectively.
As to `Cn1c(CO)cc2cc(OCCCC3CCN(Cc4ccccc4)CC3)ccc21`, the Inhibition with Staphylococcus aureus is listed as 7.02%; in the assay with Escherichia coli, -17.9%.
For `C#CCNc1ccc(Cl)nn1` the same measures were 21.22% and -28.17%.
As for `CCOC(=O)c1cc2cc(OC(=O)Oc3ccc([N+](=O)[O-])cc3)ccc2[nH]1`, the Inhibition in the assay with Staphylococcus aureus was 13.73%; with Escherichia coli, -33.4%.
On to `Cl.ClCCCC1CCNCC1`, for which the figures for the Inhibition in the assay on Staphylococcus aureus and in the assay with Escherichia coli were 28.57% and 19.24%, respectively.
For `CSC1=NC(=Cc2cn(C)c3ccccc23)C(=O)N1C`, in that order: 3.9% and -1.24%.
In the case of `C=C1CN(C)c2ncc(C#N)c(=N)n21`, the results for the Inhibition in the assay with Staphylococcus aureus and in the assay with Escherichia coli were 2.81% and -21.82%, respectively.
Consider `O=C(N/N=C/c1cccc(Cl)c1)c1cc2ccccc2[nH]1`, for which the values for the Inhibition in the assay with Staphylococcus aureus and in the assay on Escherichia coli were -16.68% and -12.27%, respectively.
Regarding `O=C(Cc1c[nH]c2ccccc12)NN=Cc1ccccc1`, the Inhibition was 3.3% in the assay with Staphylococcus aureus and -3.03% with Escherichia coli.
On to `O=C(O)c1cc2ccccc2[nH]1` [INDOLE-2-CARBOXYLIC ACID], for which the Inhibition in the assay with Staphylococcus aureus stood at 5.6%; with Escherichia coli, 18.03%.
`CC(C(=O)O)c1c[nH]c2ccccc12` (stereo unspecified): the Inhibition in the assay with Staphylococcus aureus is on record as 5.61%; with Escherichia coli it was 8.04%.
For the compound `O=C(N/N=C/c1c[nH]c2ccccc12)c1cc2ccccc2[nH]1`, the Inhibition with Staphylococcus aureus is 11.07%; in the assay on Escherichia coli, 9.94%.
As to `C=CCNc1nc(N)c(C#N)cc1C#N`, the Inhibition with Staphylococcus aureus is 40.4%; with Escherichia coli, -12.52%.
Consider `N#CC1(Br)C(=NBr)Oc2ccc3ccccc3c2C1c1ccc([N+](=O)[O-])cc1` (stereo unspecified), for which the Inhibition is 17.16% in the assay with Staphylococcus aureus and -19.01% in the assay with Escherichia coli.
For `C#CCNc1nc(NCC#C)c(C#N)cc1C#N`, the Inhibition is listed as -5.55% with Staphylococcus aureus and -10.16% with Escherichia coli.
Regarding `Br.C#CCNCC`, the Inhibition in the assay with Staphylococcus aureus worked out at 25.79%; in the assay on Escherichia coli, 18.7%.
Take `CCOC(=O)C1=C(C)Oc2nc3c(c(N)c2C1c1ccccc1OC)CCC3` (stereo unspecified): the values for the Inhibition with Staphylococcus aureus and in the assay on Escherichia coli were 12.13% and 5.78%, respectively.
Consider `COc1cc(C2C(C#N)=C(N)Oc3ccc4ccccc4c32)ccc1O` (stereo unspecified), for which the Inhibition with Staphylococcus aureus is listed as 37.28%; with Escherichia coli it was -11.46%.
With `c1ccc(COc2ccc3[nH]ccc3c2)cc1`, the Inhibition was 4.67% in the assay with Staphylococcus aureus and 3.23% in the assay with Escherichia coli.
For `CCCCNNC(=O)c1cc2ccccc2[nH]1`, in that order: 0.71% and -2.05%.
In the case of `O=C(NCc1ccccc1)c1cc2ccccc2[nH]1`, the Inhibition in the assay with Staphylococcus aureus was found to be 5.56%; with Escherichia coli it was 8.05%.
For `CC1(C)OS(=O)(=O)C2=C1NC(N)=C(C#N)C2c1ccccc1` (stereo unspecified), the Inhibition in the assay on Staphylococcus aureus amounted to 8.23%; with Escherichia coli, 10.42%.
For `Cn1cc(/C=C2\NC(=S)NC2=O)c2ccccc21`, in that order: 2.93% and 3.35%.
`N#Cc1cc(C#N)c(NCc2ccccc2)nc1N`: the Inhibition in the assay with Staphylococcus aureus is 27.12%; in the assay on Escherichia coli, -14.28%.
As for `C#CCN(C)c1nc(OC)c(C#N)cc1C#N`, the Inhibition in the assay with Staphylococcus aureus is on record as 10.54%; in the assay on Escherichia coli, -19.1%.
Consider `Cl.OCC1CCN(Cc2ccccc2)CC1`, for which the Inhibition in the assay on Staphylococcus aureus was found to be 26.15%; in the assay on Escherichia coli, 15.91%.
For the compound `N#CCC(=C(C#N)C#N)c1ccccc1`, the Inhibition came out at 11.65% with Staphylococcus aureus and 4.41% in the assay on Escherichia coli.
Regarding `N#Cc1c(N)nc(S)c(C#N)c1-c1ccccc1`, the values for the Inhibition in the assay with Staphylococcus aureus and with Escherichia coli were 14.03% and 9.92%, respectively.
On to `N#Cc1cc(C#N)c(NC2CCN(Cc3ccccc3)CC2)nc1N`, for which the Inhibition with Staphylococcus aureus (32 ug/mL) was 23.9% and 14.84%; in the assay with Escherichia coli (32 ug/mL), -6.37% and -14.46%.
`N#Cc1c(N)nc(NCc2ccccc2)c(C#N)c1-c1ccccc1`: the Inhibition is reported as -2.03% in the assay on Staphylococcus aureus and -5.8% in the assay on Escherichia coli.
Consider `Cc1nn(-c2ccccc2)c2ncn3nc(-c4ccccc4)nc3c12`, for which the Inhibition in the assay on Staphylococcus aureus worked out at 11.88%; in the assay on Escherichia coli, 13.25%.
For `CC(=O)Nc1nc(Cl)c(C#N)c(-c2ccccc2)c1C#N`, in that order: 21.15% and -6.98%.
For the compound `COc1ccc(-c2c(C#N)c(=O)oc3c2ccc2ccccc23)cc1`, the Inhibition with Staphylococcus aureus (32 ug/mL) was 29.57% and 19.64%; in the assay on Escherichia coli (32 ug/mL), -26.6% and -23.12%.
With `COc1ccc2nc(Cl)c(C=O)cc2c1`, the Inhibition in the assay on Staphylococcus aureus (32 ug/mL) is 19.77% and 20.88%; in the assay with Escherichia coli (32 ug/mL), 18.53% and 18.96%.
Take `CCOC(=O)C1=C(C)OC(N)=C(C#N)C1c1ccc([N+](=O)[O-])cc1` (stereo unspecified): the Inhibition in the assay with Staphylococcus aureus is recorded as 16.31%; in the assay with Escherichia coli it was -9.87%.

As a reminder, the Inhibition is the relative decrease from the control value, in per cent.
